PubChem BioAssay (NCATS)
Where “and” joins values, the source holds several entries; their conditions need not be identical. Identical values can stand only once. Inconclusive results are not listed. Calls of active or inactive are those of the source. Calls come from the whole dose curve; as a rule, active = well fitted curve in the direction sought with a large enough effect; inconclusive = small, poorly fitted or top-dose-only effect, or another doubt; inactive = no such curve, though single readings can be large; an effect the other way counts as inactive or inconclusive.

Columns and labels:
[1] = Viability qHTS for spleen associated tyrosine kinase inhibitor (SYKi) naive MV4-11 cells (AID 1963823); note: nearly all actives have a fitted effect of over 40% in size
In short: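 Read-out: CellTiter-Glo luminescence. Exposure: 72 hr, 37 C, 5% CO2, 95% humidity. Cells: MV4-11 without SYK inhibitor history, 500/well, qHTS format.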

[2] = Viability qHTS for spleen associated tyrosine kinase inhibitor (SYKi) drug resistant MV4-11 cells (AID 1963824); note: nearly all actives have a fitted effect of over 35% in size
In short: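 SYK-inhibitor-resistant MV4-11 AML cells were seeded at 500 per well onto compound and cultured 72 hours (37 °C, 5% CO2). CellTiter-Glo was then added, and after 10 min at room temperature, luminescence gave viability.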

[3] = Cellular viability qHTS for adrenocortical cancer (ACC) cell line SW-13 (AID 1963989); conditions: SW-13 ACC cells viability, CellTiter-Glo, 48 h; activity (max response): active compounds read low; note: nearly all actives have a fitted effect of over 65% in size;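 for activity (max response): cells grown in serum-free medium with ITS supplement; % is set by controls: 0 for no effect and ±100 for the full control effect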
In short: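 Luminescent ATP read-out (CellTiter-Glo, 20 min at room temperature) measured metabolically competent SW-13 cells after 48 h compound treatment. Final concentrations spanned up to 46 uM; bortezomib served as positive control.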

[4] = Cellular viability qHTS for adrenocortical cancer (ACC) cell line NCI-H295R (AID 1963990); note: nearly all actives have a fitted effect of over 60% in size
In short: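 IC50 and maximal efficacy derive from four-parameter logistic modelling of titration curves, with reads scaled between DMSO-only wells (0%) and doxorubicin hydrochloride (100% inhibition). Compounds spanned up to 46 uM over 48 h.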
Potency is the fitted concentration of half-maximal effect.

CC(C)(Cc1ccc2ccccc2c1)NC[C@@H](O)COc1cccc(Cl)c1C#N
active: Potency [1] 6.61 µM | Potency [2] 6.61 µM | Potency [3] 6.31 µM | Potency [4] 6.31 µM

CCN1CCN(Cc2ccc(Nc3ncc(F)c(-c4cc(F)c5nc(C)n(C(C)C)c5c4)n3)nc2)CC1
active: Potency [1] 146 nM and 148 nM | Potency [2] 366 nM and 417 nM | Potency [3] 15.8 µM | Potency [4] 4.47 µM

c1ccc(Cn2c(-c3ccc(OCC(C4CCNCC4)n4c(-c5ccccc5)nc5ccccc54)cc3)nc3ccccc32)cc1 (configuration not stated)
active: Potency [1] 5.25 µM | Potency [2] 7.42 µM | Potency [3] 25.1 µM | Potency [4] 7.08 µM

Nc1nc(N)c(-c2ccccc2)s1
inactive: Potency [1] | Potency [2] | activity (max response) [3] 6.99% | Potency [4]

CCC(=O)c1ccc(O)cc1
active: Potency [2] 7.5 µM
inactive: Potency [1] | activity (max response) [3] 5.38% | Potency [4]

C[C@]12CCC(=O)C=C1CC[C@@H]1[C@@H]2CC[C@@]2(C)[C@H]1CC[C@]2(O)C(=O)CO
inactive: Potency [1] | Potency [2] | activity (max response) [3] -2.88% | Potency [4]

COc1ccc(S(=O)(=O)N2CCc3cccc(-c4ccncc4)c32)cc1
active: Potency [1] 0.833 µM | Potency [2] 0.833 µM | Potency [3] 0.316 µM | Potency [4] 0.158 µM

C[C@@]1(c2ncncc2F)NC(=O)c2cc(-c3cn[nH]c3)ccc21
inactive: activity (max response) [3] -10.1% | Potency [4]
active: Potency [1] 16.6 µM | Potency [2] 20.9 µM

CC1=C(/C=C/C(C)=C/C=C/C(C)=C/C(=O)O)C(C)(C)CCC1
active: Potency [1] 668 nM and 132 nM | Potency [2] 1.06 µM and 468 nM
inactive: activity (max response) [3] -7.6% and 3.95% | Potency [4]

COC(=O)c1cc(S(N)(=O)=O)ccc1OC
inactive: Potency [1] | Potency [2] | activity (max response) [3] 6.75% | Potency [4]

C[C@]12CC[C@@H]3c4ccc(O)cc4CC[C@H]3[C@@H]1CC[C@@H]2OC(=O)CCC1CCCC1
inactive: Potency [1] | Potency [2] | activity (max response) [3] 5.6% | Potency [4]

C[C@H]1C[C@H]2[C@@H]3CCC4=CC(=O)C=C[C@]4(C)[C@H]3C(=O)C[C@]2(C)[C@@]1(O)C(=O)CO
inactive: Potency [1] | Potency [2] | activity (max response) [3] -6.73% | Potency [4]

O=C(NCCCNC(=O)c1ccc[nH]c1=O)c1cc(-c2ccccc2)on1
active: Potency [1] 4.68 µM | Potency [2] 4.68 µM | Potency [3] 22.4 µM | Potency [4] 15.8 µM

CN=C(NC#N)NCCSCc1nc[nH]c1C
inactive: Potency [1] | Potency [2] | activity (max response) [3] -4.08% | Potency [4]

COC(=O)/C=C(/C)N
active: Potency [1] 16.8 µM
inactive: Potency [2] | activity (max response) [3] 13.3% | Potency [4]

Cc1ccc(C(C)OC(=O)C2(C)CCC(C(=O)O)C2(C)C)cc1 (configuration not stated)
inactive: Potency [1] | Potency [2] | activity (max response) [3] 8.64% | Potency [4]

COc1cc(C(=O)NC(N)=Nc2ccc(C)c(NC(=O)c3ccc(-c4ccccc4)cc3)c2)cc(OC)c1OC
active: Potency [1] 14.8 µM | Potency [2] 8.33 µM | Potency [3] 11.2 µM | Potency [4] 10 µM

O=C(/C=C/c1cccc(S(=O)(=O)Nc2ccccc2)c1)NO
active: Potency [1] 563 nM and 417 nM | Potency [2] 282 nM and 332 nM | Potency [3] 3.55 µM | Potency [4] 2.51 µM

CC(=O)[C@]1(O)Cc2c(O)c3c(c(O)c2[C@@H](O[C@H]2C[C@H](N)[C@H](O)[C@H](C)O2)C1)C(=O)c1ccccc1C3=O
active: Potency [1] 0.075 µM | Potency [2] 119 nM and 83.3 nM | Potency [3] 46.1 nM and 2 µM | Potency [4] 1.84 µM and 2.24 µM

CC(C)(C)CC(C)(C)c1ccc(O)c(-n2nc3ccccc3n2)c1
inactive: Potency [1] | Potency [2] | activity (max response) [3] 4.68% | Potency [4]

CC(C)(NS(=O)(=O)c1ccc2c(Cl)cnc(N=C(N)N)c2c1)C(=O)O
inactive: Potency [1] | Potency [2] | activity (max response) [3] 5.36% | Potency [4]

CO[C@@]1(NC(=O)C(C(=O)O)c2ccc(O)cc2)C(=O)N2C(C(=O)O)=C(CSc3nnnn3C)CO[C@@H]21 (some centres not stated)
inactive: Potency [1] | Potency [2] | activity (max response) [3] 13.4% | Potency [4]

O=C(/C=C/c1ccc(CN(CCO)CCc2c[nH]c3ccccc23)cc1)NO
active: Potency [1] 0.0742 µM | Potency [2] 0.059 µM | Potency [3] 0.708 µM | Potency [4] 0.562 µM
